# Measurements reported in US20210230599, “STEM-LOOP COMPOSITIONS AND METHODS FOR INHIBITING INTERLEUKIN-8” (VITRISA THERAPEUTICS, INC., published 2021).
# Molecular target: Interleukin-8 (IL8, CXCL8), C-terminal His-tagged (Homo sapiens, UniProt P10145 SEQ:1-72)
# Test: competition; competition TR-FRET; G18U
# Conditions: tags: C-terminal 6xHis (Sino Biological); ssRNA; 2'-F G, 2'-OMe A/C/U, 5' C6NH2, 3' idT
# Method: To better understand the sequence requirements and to confirm the stem structures of members of the Aptamer 3 family as determined from sequence covariation analysis from both the primary and secondary (degenerate) selections, a series of variants which included mutations and deletions to the predicted stems were synthesized and screened (Table 24). Activity of each of these variants were tested using a time resolved competition TR-FRET assay in which the labeled parent Aptamer 3 was competed with increasing concentrations of unlabeled variants for binding to IL8 (FIG. 14). Briefly, 2-fold dilutions of thermally equilibrated aptamers were made in TR-FRET Buffer (50 mM MOPS, pH 7.4, 125 mM NaCl, 5 mM KCl, 50 μM CHAPS, 0.1 mg/mL BSA, 1 mM CaCl₂, and 1 mM MgCl₂). 5 μL of aptamer or control solution was added to 5 μl mix of 10 nM C-terminal His-tagged-IL8, 60 nM ALEXA FLUOR® 647-labeled Aptamer, and 5 nM anti-His-Eu (Perkin Elmer) in a black wall low volume 384 well plate (Greiner). For control, 5 μl of 1000-fold excess of unlabeled parent aptamer or 5 μl TR-FRET buffer alone was added to the mix of ALEXA FLUOR® 647-labeled aptamer, His-IL8, and anti-His-Eu. The plate was covered with a plate seal and subsequently incubated in the dark for 1 hour at room temperature. The plate was read on a Biotek CYTATION™ 5 plate reader. […]
row,Sequence,binding signal
1,UGAUGACGGUAGAUUACUGGUAGAGUGACCGCAUCU,> 10 fold worse than Aptamer 3
